Pemphigus Ab inh = inhibitors of pemphigus antibody binding to human desmoglein-3; DSG3-coupled beads, scFv-anti-DSG3-GFP binding, flow cytometry; active compounds read low; 310,000 tested, 0.48% active; P32926; AID 588358; binding (percent of control), % at 10 µM;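 active = binding more than 3 SD below its plate's average and above zero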;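 also: hits lower antibody fragment binding to DSG3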
ADAM10 inh = inhibitors of human ADAM10. O14672. recombinant ADAM10, EDANS/DABCYL FRET peptide cleavage, 3 h. inhibition, % at 7 µM. 370,000 tested, 0.62% active. AID 720582;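 active = inhibition above a per-campaign cutoff equal to the mean of compounds falling between control-based bounds plus 3 SD, cut at about 20% in these data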;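 also: 0% = DMSO wells while the 100% control is not disclosed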
KLK7 zymogen act = activators of human kallikrein-7 zymogen; P49862; purified proKLK7, EDANS-DABCYL substrate fluorescence; 100% is mature enzyme control, 0% vehicle; activation, % at 7 µM; 370,000 tested, 0.9% active;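 active = activation above the mean of all tested compounds plus 3 SD, computed per campaign excluding outliers beyond control limits, cut at about 13% in these data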
MPTP block = inhibitors of mitochondrial permeability transition pore | isolated mouse mitochondria, Ca2+ swelling absorbance, 30 min | inhibition, % at 10 µM | 360,000 tested, 1.4% active | AID 602449;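 active = inhibition of 50% or more, scaled per plate between neutral and stimulator controls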;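 also: 0% = DMSO wells given calcium and 100% = 1 mM EGTA wells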
rCAG RNA binder = binds r(CAG) RNA repeats; r(CAG) RNA repeat, TO-PRO-1 dye displacement fluorescence; inhibition, % at 3 µM; 370,000 tested, 1.3% active;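 active = inhibition above the plate cutoff, the mean of all test compounds on that plate plus 3 SD, cut at about 35% in these data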;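 also: 0% = DMSO alone and 100% = 100 µM mitoxantrone as full dye displacement; higher means more dye released from RNA so lower well fluorescence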
ADAM17 inh = inhibits human ADAM17; P78536; recombinant ADAM17, EDANS/DABCYL FRET peptide cleavage; inhibition, % at 6.95 µM; 370,000 tested, 0.83% active;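 active = inhibition above the mean of compounds lying between control limits plus 3 SD, set per campaign, cut at about 8.5% in these data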;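 also: 0% = DMSO-only wells as the low control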
Target sequence (P78536 215-824 limits assumed): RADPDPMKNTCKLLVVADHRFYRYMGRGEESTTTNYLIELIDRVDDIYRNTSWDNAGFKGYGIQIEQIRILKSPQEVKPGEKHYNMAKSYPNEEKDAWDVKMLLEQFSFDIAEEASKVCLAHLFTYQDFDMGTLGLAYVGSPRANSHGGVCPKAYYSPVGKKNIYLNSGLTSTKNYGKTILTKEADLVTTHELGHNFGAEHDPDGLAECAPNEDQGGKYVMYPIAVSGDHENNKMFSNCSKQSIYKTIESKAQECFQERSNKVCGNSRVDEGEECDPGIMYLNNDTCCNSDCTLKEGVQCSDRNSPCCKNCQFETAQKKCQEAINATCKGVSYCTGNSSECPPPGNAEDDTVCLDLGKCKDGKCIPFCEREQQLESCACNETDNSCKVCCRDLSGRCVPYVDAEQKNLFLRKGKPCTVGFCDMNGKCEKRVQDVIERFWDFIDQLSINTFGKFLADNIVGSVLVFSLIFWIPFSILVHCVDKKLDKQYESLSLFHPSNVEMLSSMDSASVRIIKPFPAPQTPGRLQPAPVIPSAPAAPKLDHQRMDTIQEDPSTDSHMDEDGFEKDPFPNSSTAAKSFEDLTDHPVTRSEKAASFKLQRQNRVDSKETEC
MPTP counter = mitochondrial membrane potential, counter-screen; shares compounds with MPTP block; isolated mitochondria, Rhodamine 123 fluorescence; inhibition, % at 10 µM; 5,000 tested, 78% active; in the data active = inhibition above about 22%;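 also: 0% = DMSO vehicle and 100% = positive control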
An asterisk follows results filed as active; i = inactive; nt = no result shown. Most compounds without a hit are left out; they make up all but 4.7% or so of the library.

SMILES	Pemphigus Ab inh	ADAM10 inh	KLK7 zymogen act	MPTP block	rCAG RNA binder	ADAM17 inh	MPTP counter
COc1ccc(CCNc2nc(C)nc3c2oc2ccccc23)cc1OC	105	-9	1	71*	14	-6	91*
Cc1ccc(Cl)cc1NC(=O)Nc1cccs1	88	-15	1	87*	3	-4	86*
Cc1nn(C)cc1C(C(=O)NC1CCCCC1)N(Cc1ccccc1Cl)C(=O)c1cnccn1 (stereo not drawn)	96	2	0	1	-6	0	nt
CC(C)C[C@H]1COc2cccc(N3CCCC3)c2S(=O)(=O)N1	nt	0	-1	nt	1	0	nt
C[C@@H]1CN([C@H](C)CO)S(=O)(=O)c2ccc(Br)cc2O[C@@H]1CN(C)Cc1ccc(C(=O)O)cc1	nt	-3	1	0	14	-3	nt
Cc1cc(Nc2cccc([N+](=O)[O-])c2)n2c(nc3ccccc32)c1C#N	103	-15	-1	67*	20	-6	93*
CCOc1cc2c(C)cc(=O)oc2cc1Cl	102	-75	1	0	0	-22	nt
Fc1cc(F)cc(NC(=S)Nc2ccccc2N2CCOCC2)c1	84	-10	-1	94*	-3	-3	102*
N#Cc1ccc(/C=C\c2nccc3c2[nH]c2ccccc23)cc1	94	-349	-38	92*	18	-103	67*
COc1ccc(Cc2c(-c3ccc(F)cc3)nc3c(C)cc(Br)cn23)c(C)c1	nt	-7	-1	-1	16	-2	nt
O=C(Nc1ccccc1C(F)(F)F)C1CCN(C(=O)c2cccs2)CC1	95	-2	0	-3	-2	-1	nt
Cc1cccn2c(=O)c3cc(C(=O)N4c5ccccc5CC4C)n(C)c3nc12 (stereo not drawn)	108	-22	-1	1	-6	-9	nt
Cc1ccc(NC(=O)CSc2ccccc2NC(=O)c2ccccc2)cc1Cl	96	4	1	92*	2	0	65*
CN(C)/C=C/C(=O)/C=C/c1ccc(Cl)cc1	100	0	0	-2	13	-3	nt
Cc1ccccc1CN1CCCCC(NC(=O)c2ccccc2C(F)(F)F)C1=O (stereo not drawn)	nt	-4	0	nt	0	-4	nt
O=C(Nc1nc(-c2ccc(Cl)s2)cs1)c1ccncc1	117	-28	2	62*	6	0	63*
COC(=O)c1cccc(NC(=S)NCc2ccc(Cl)cc2)c1	104	6	-1	94*	1	-1	107*
CC(C)[C@H](NC(=O)c1cccs1)C(=O)N1CCC[C@H]1C(=O)NCc1ccccc1	nt	2	0	nt	2	2	nt
CC(C)C[C@H](NC(=O)c1ccccc1)C(=O)N1CCC[C@H]1C(=O)NCc1ccccc1	nt	-12	0	nt	1	-2	nt
O=C(NCCc1ccccc1Cl)[C@@H]1CCCN1C(=O)[C@@H](NS(=O)(=O)c1ccc(F)cc1F)c1ccccc1	nt	6	0	nt	1	3	nt
COC(=O)c1cc(NC(=O)c2cc(-c3ccc(Cl)cc3)oc2C(F)(F)F)ccc1N1CCOCC1	110	10	0	76*	14	2	80*
O=C(CCc1nc(-c2ccccc2F)no1)NCCc1ccccc1F	nt	-6	-1	nt	1	1	nt
Cc1cc(Nc2ccc(Cl)cc2)nc(NCc2ccccc2)n1	113	0	-1	53*	5	-2	31*
COC(=O)c1sc(NC(=O)c2cc(-c3ccccc3)nc3ccccc23)c(C#N)c1C	53	-4	0	66*	27	-1	70*
N=c1c2c(-c3ccccc3)c(-c3ccccc3)n(Cc3ccccc3)c2ncn1CCCn1ccnc1	115	-8	1	56*	9	-4	1
SMILES	Pemphigus Ab inh	ADAM10 inh	KLK7 zymogen act	MPTP block	rCAG RNA binder	ADAM17 inh	MPTP counter
Cc1ccc(OCc2nnc(SCC(=O)Nc3ccc(OCc4ccccc4)cc3)n2-c2ccc(Cl)cc2)cc1	nt	-3	0	nt	8	-1	nt
Cc1ccc(Sc2cc(NCCCO)c([N+](=O)[O-])c3nonc23)cc1	94	0	0	72*	1	-1	34*
COc1cc(C)ccc1OCCCCOc1ccccc1C(C)=O	102	-6	-1	95*	1	2	85*
O=C(CSC1=NCCS1)Nc1ccc2ccccc2c1	85	6	1	0	2	-3	nt
CC1(C(=O)NS(=O)(=O)Cc2cccc(Cl)c2)CCN1C(=O)CC1CCCC1 (stereo not drawn)	nt	-2	0	0	11	-3	nt
Brc1ccc(CN2CCN(c3ncc(Cc4ccccc4)cn3)CC2)cc1	nt	-11	1	nt	3	-7	nt
COc1ccc(N2C(=O)c3[nH]nc(-c4ccccc4)c3C2c2ccc(Br)cc2)cc1 (stereo not drawn)	nt	5	0	nt	8	0	nt
CC(C)(C)n1nnnc1C1c2ccccc2C(=O)N1CCc1c[nH]c2ccccc12 (stereo not drawn)	nt	2	0	-1	2	4	nt
CNc1nc2cc([N+](=O)[O-])c([N+](=O)[O-])cc2nc1NC	97	4	0	105*	8	0	94*
CC1(C)CC(=O)C(C=NCC2CCN(C(=S)Nc3cccc(Cl)c3)CC2)=C(O)C1	110	-8	0	0	-1	-6	nt
O=C(Nc1ccccc1)Nc1cc([N+](=O)[O-])ccc1F	110	-6	0	63*	3	-3	91*
CC(=O)Nc1ccc(S(=O)(=O)Nc2ccc3c(c2)OCCO3)cc1Cl	97	5	0	79*	0	0	58*
CC(C)C(C)NC(=O)COc1ccc(Sc2ccc(OCC(=O)NC(C)C(C)C)cc2)cc1 (stereo not drawn)	85	2	0	79*	-1	3	89*
CC(C)CCN(C(=S)Nc1cccc(C(F)(F)F)c1)C(C)c1ccccn1 (stereo not drawn)	101	-12	0	63*	-9	-6	74*
CC(C)c1ccc(S(=O)(=O)c2n[nH]n3c2nc(=O)c2ccccc23)cc1	105	-13	-1	58*	24	-3	60*
Cc1nc2sccn2c1-c1csc(NCc2ccccc2)n1	117	4	1	58*	8	-1	67*
CC(C)(C)C1CCC2(CC1)C(C#N)=C(SCC(=O)NC1CCCCC1)NC(=O)C2C#N (stereo not drawn)	120	10	0	79*	13	0	88*
CC(C)c1cc(C(C)C)c(S(=O)(=O)N2CCNCC2)c(C(C)C)c1	109	2	0	1	-3	0	nt
O=C(CCNC(=O)c1ccc([N+](=O)[O-])cc1)NC1CCCc2ccccc21 (stereo not drawn)	101	-7	0	-1	-3	-3	nt
CCCCCCCCCC[n+]1cccc2c3ccccc3ccc21	109	i	-13	96*	13	-283	97*
O=C(NCc1ccc2c(c1)OCO2)c1ccccc1Cl	101	2	0	1	-1	-3	nt
CCCCOc1ccccc1-c1ccccc1CN1[C@@H](C(C)C)COCCS1(=O)=O	108	8	0	-1	5	3	nt
